Several values for one entry are separate records, joined by “and”; a condition that tells them apart may be missing. Equal entries are not always repeated. Some compounds were tested as several samples or in several runs, with calls that do not always agree. Activity calls are given as the source filed them. How the source made its calls: active means hit-call score of the fitted dose curve at least 0.9, where 1 is the maximum; inactive means score below 0.9.
Read-out: Monocyte Chemoattractant Protein-1 (MCP1), CCL2 (gene 6347)
Experiment: BSK_SAg_MCP1: BioMAP Diversity Plus: SAg Assay for Monocyte Chemoattractant Protein-1 (MCP1) Biomarker Activity (AID 2283090)
Conditions: primary human HUVEC with PBMC; actives raise or lower the signal
Protocol: BSK_SAg is a cell-based, multiplexed-readout assay that uses umbilical vein endothelium and peripheral blood mononuclear cells, a human vascular primary cell co-culture, with measurements taken at 24 hours after chemical dosing in a 96-well plate.BSK_SAg_MCP1 is an assay component measured in the BSK_SAg assay. It measures MCP-1 antibody related to regulation of gene expression using ELISA technology.Data from the assay component BSK_SAg_MCP1 was analyzed into 1 assay endpoint. This assay endpoint, BSK_SAg_MCP1, was analyzed with bidirectional fitting relative to DMSO as the negative control and baseline of activity. Using a type of binding reporter, gain or loss-of-signal activity can be used to understand changes in the signaling as they relate to the gene CCL2. Furthermore, this assay endpoint can be referred to as a primary readout, because this assay has produced multiple assay endpoints where this one serves a signaling function. To generalize the intended target to other relatable targets, this assay endpoint is annotated to the cytokine intended target family, where the subfamily is chemotactic factor.
The levels of cell surface (or secreted, indicated by the prefix "s") biomarker endpoints were measured by ELISA. Overt cytotoxicity to cells in confluent adherent cultures (all systems other than the BT system) was assessed by measuring total protein levels using sulforhodamine B (SRB) staining in parallel cultures at the time of biomarker measurements, indicated as SRB endpoints. For proliferation assays for adherent cell types, individual cell types are cultured at sub-confluence and relative cell numbers quantified by SRB staining at time points optimized for each system (48 h: 3C and CASM3C systems; 72 h: BT and HDF3CGF systems; 96 h: SAg system). SRB was performed by staining cells with 0.1% SRB after fixation with 10% TCA and reading wells at 560 nm.Viability and proliferation of PBMC (T cells) was quantified by Alamar Blue reduction for the SAg and BT systems. For PBMC viability (referred to as PBMC Cytotoxicity within the assay endpoint names), cells were plated (75,000/well in a 96-well plate) and then chemical samples added for 1 h before addition of activators, SEB and TSST-1 (20 ng/mL final concentration each). Cells were incubated for 90 h. Then, Alamar Blue (20 uL/well) (Invitrogen, Cat DAL1100) was added for 6 h, and the plates were read with a fluorescence microplate reader at 546/580 nm (excitation/emission). For PBMC proliferation, cells were plated and activated as above but incubated for only 16 h prior to addition of Alamar Blue. Plates were read after 6 h.

SMILES | outcome | AC50
O=C(NCc1ncc(C(F)(F)F)cc1Cl)c1c(Cl)cccc1Cl | inactive | –
OCC(CO)(CBr)CBr | inactive | –
O=C1c2ccc(O)c(O)c2C(=O)c2c(O)ccc(O)c21 | inactive | –
CCCCCCCCCCCCCCCCCC[N+](C)(C)Cc1ccccc1 | – | 3.01 µM (active)
CC(=O)Nc1ccc(O)cc1 | inactive | –
Cc1[nH]nc2c1N=C(c1ccccc1Cl)c1cc([N+](=O)[O-])ccc1N2 | – | 3.44 µM (active)
CCOC(=O)CN[C@@H](C(=O)N1CC[C@H]1C(=O)NCc1ccc(/C(N)=N/O)cc1)C1CCCCC1 | inactive | –
Oc1ccc(Cc2ccccc2O)cc1 | inactive | –
COc1cccc(O)c1 | inactive | –
COC1=CC(=O)C[C@@H](C)[C@]12Oc1c(Cl)c(OC)cc(OC)c1C2=O | inactive | –
O=C(CCCN1CCC(O)(c2ccc(Cl)cc2)CC1)c1ccc(F)cc1 | inactive | –
CC[N+](CC)(CC)Cc1ccccc1 | inactive | –
O=S(=O)(O)C(F)(F)C(F)(F)C(F)(F)C(F)(F)C(F)(F)C(F)(F)C(F)(F)C(F)(F)C(F)(F)C(F)(F)F | inactive | 8.67 µM (active)
CCCCc1oc2ccccc2c1C(=O)c1cc(I)c(OCCN(CC)CC)c(I)c1 | – | 20.5 µM (active)
O=C(O)C(F)(F)OC(F)(F)C(F)(F)OC(F)(F)C(F)(F)OC(F)(F)C(F)(F)C(F)(F)C(F)(F)F | – | 48.8 µM (active) and 47.2 µM (active)
Clc1ccc(Nc2nnc(Cc3ccncc3)c3ccccc23)cc1 | inactive | –
Cc1cccc2c1ccc1ccccc12 | inactive | –
CN(CCO)S(=O)(=O)C(F)(F)C(F)(F)C(F)(F)C(F)(F)C(F)(F)C(F)(F)C(F)(F)C(F)(F)F | inactive | –
CCCCCc1ccc(O)cc1 | – | 27.5 µM (active)
O=C(CC(=O)C(F)(F)C(F)(F)C(F)(F)F)c1cccs1 | – | 37.4 µM (active) and 41.6 µM (active)

SMILES | outcome | AC50
OCC(F)(F)C(F)(F)C(F)(F)C(F)(F)C(F)(F)C(F)(F)C(F)(F)C(F)(F)C(F)(F)C(F)(F)C(F)(F)F | inactive | –
CCCCC(CC)C(=O)O (stereo not given) | inactive | –
O=C(O)CCC(F)(F)C(F)(F)C(F)(F)C(F)(F)C(F)(F)F | inactive | –
CN(Cc1cnc2nc(N)nc(N)c2n1)c1ccc(C(=O)N[C@@H](CCC(=O)O)C(=O)O)cc1 | inactive | –
C=CC(=O)OCCC(F)(F)C(F)(F)C(F)(F)C(F)(F)C(F)(F)C(F)(F)C(F)(F)C(F)(F)F | inactive | –
Cc1ccc(N=Nc2c(O)ccc3ccccc23)c(C)c1 | inactive | –
CCCCCCCCCCCCOS(=O)(=O)O | inactive | –
OCCN1CN(CCO)CN(CCO)C1 | – | 20 µM (active)
O=C(c1ccccc1)c1ccccc1 | inactive | –
COc1cc(OC)nc(NC(=O)NS(=O)(=O)Nc2ccccc2C(=O)N(C)C)n1 | inactive | –
N=C(N)c1ccc(OCCCCCOc2ccc(C(=N)N)cc2)cc1 | inactive | –
O=C(NO)c1ccccc1 | inactive | –
CCCCCCCCCCCC | inactive | –
CC1=NN(c2ccccc2)C(=O)C1 | inactive | –
CCCCCCCCCCCCCCC | inactive | –
C=CC(C)(CCC=C(C)C)OC(C)=O (stereo not given) | inactive | –
O=C1OC2(c3ccccc31)c1cc(I)c(O)c(I)c1Oc1c2cc(I)c(O)c1I | – | 10.2 µM (active)
CC(C)(C)c1ccc(O)c(O)c1 | – | 30.6 µM (active)
CN(C)c1ccc(C(=C2C=CC(=[N+](C)C)C=C2)c2ccccc2)cc1 | – | 0.026 µM (active)

Reference: PubChem BioAssay (EPA / NIEHS)
